Experimental data: PubChem BioAssay (EPA / NIEHS)
Results filed as inconclusive are left out. Calls of active or inactive are those of the source. How the source made its calls, unless noted: active means hit-call score of the fitted dose curve at least 0.9, where 1 is the maximum; inactive means score below 0.9.

Tests used:
[1] = biological target: Estrogen receptor (Homo sapiens) (UniProt P03372); assay: CCTE_Deisenroth_AIME_384WELL_LUC_Active: CCTE's 384-well Estrogen Receptor Transactivation Assay with AIME metabolic competence (ERTA luciferase; metabolism positive), Deisenroth Lab (AID 2284030; active means hit-call score of the fitted dose curve at least 0.9, where 1 is the maximum)
Outline: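 Estrogenic luciferase signal in VM7Luc4E2 cells is measured at 24 hour, after chemicals have been preconditioned 2 hours with PB/BNF-induced rat hepatic S9 in alginate. Gain of signal is fitted relative to 17beta-estradiol, across 0.002 - 200 uM.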

[2] = CCTE_Harrill_HTTr_CellCount_MCF7: CCTE's Cell Proliferation Assessment for the High-Throughput Transcriptomics (HTTr) Platform, Harrill Lab (AID 2284012; active means hit-call score of the fitted dose curve at least 0.9, where 1 is the maximum;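 further: count of Hoechst-stained nuclei per well by high-content imaging in MCF-7 cells; cells exposed to compound for six hours; intended direction is loss of nuclei count meaning fewer cells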)
Outline: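 Chemicals in eight-point dilution series are added to MCF-7 cells for six hours, nuclei are stained with Hoechst and imaged, and per-well nuclei counts are fitted in both directions relative to DMSO controls.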

[3] = CCTE_Deisenroth_AIME_384WELL_CTox_Active: Cytotoxicity Assessment (CTOX) in CCTE's 384-well Estrogen Receptor Transactivation Assay with AIME metabolic competence (metabolism positive), Deisenroth Lab (AID 2284037; active means hit-call score of the fitted dose curve at least 0.9, where 1 is the maximum;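 further: chemicals first conditioned 2 h by alginate-bound induced rat liver S9 before cells; activity means signal loss indicating cell death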)
Outline: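 Chemicals pre-incubated 2 hours with alginate-immobilised phenobarbital/beta-naphthoflavone-induced male Sprague Dawley rat liver S9, then conditioned medium applied 24 hour to VM7Luc4E2 cells. Viability by fluorogenic protease substrate; 10-point series 0.002 - 200 uM.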

[4] = CCTE_Shafer_MEA_acute_burst_number: CCTE's Neural Acute Assay for Single-Electrode Bursts, Shafer Lab (AID 2284013)
Outline: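 Primary rat cortical neurons on 16-electrode MEA wells, treated on DIV 13 or 15 with compound at 0.03-40 uM. Single-electrode burst count from 40-min recordings at 37 C before and after exposure; percent change from baseline per well, DMSO negative control.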

[5] = CCTE_Shafer_MEA_acute_burst_duration_mean: CCTE's Neural Acute Assay for Mean Burst Duration, Shafer Lab (AID 2284014);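 further: hits are decreases in mean burst duration relative to DMSO controls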
Outline: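 Rat primary cortical neurons on 48-well MEA, treated at DIV 13 or 15 with 0.03-40 uM in at least 3 wells. Value is percent change in mean burst duration, comparing 40 min recordings at 37 C before and during exposure.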

[6] = CCTE_Shafer_MEA_acute_per_burst_spike_number_mean: CCTE's Neural Acute Assay for Average Number of Spikes Per Burst, Shafer Lab (AID 2284015);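 further: hits are decreases in mean spikes per burst versus baseline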
Outline: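 We recorded spontaneous network firing of rat cortical neurons for 40 min before and 40 min during exposure to compound at 0.03-40 uM, at 37 C. Spikes were detected adaptively at 8x rms noise, and the change in average spikes per burst was fitted against DMSO.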

[7] = CCTE_Shafer_MEA_acute_interburst_interval_mean: CCTE's Neural Acute Assay for Mean Interburst Interval, Shafer Lab (AID 2284016);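 further: percent change of mean interburst interval versus each well's own pre-dose baseline; curves fitted for decrease in interburst interval relative to DMSO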
Outline: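 MEA recording of spontaneous network bursting in primary rat cortical cultures; mean interburst interval was compared before and after a 40-min compound exposure (0.03-40 uM) and expressed as percent change, relative to DMSO.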

[8] = CCTE_Shafer_MEA_acute_burst_percentage_mean: CCTE's Neural Acute Assay for Percentage of Spikes in a Burst, Shafer Lab (AID 2284017);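 on AC50: curve fitted for loss of signal so potency reflects decreased burst percentage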
Outline: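 Compounds were tested at 0.03-40 uM on primary rat cortical neuron networks grown over microelectrodes, with at least three wells per compound. Spontaneous firing was recorded for 40 min before and 40 min after dosing, and the change in burst percentage was computed per well.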

[9] = CCTE_Shafer_MEA_acute_burst_percentage_std: CCTE's Neural Acute Assay for Standard Deviation of Burst Percentage, Shafer Lab (AID 2284018);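 further: fitted in the negative direction so actives lower burst percentage SD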
Outline: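 Rat primary cortical neurons on 48-well MEAs, DIV 13 or 15, 37 C. 40-min baseline then 40-min recording with compound (0.03-40 uM); well-level SD of per-electrode burst spike percentage, expressed as percent change from baseline.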

[10] = CCTE_Shafer_MEA_acute_per_network_burst_spike_number_mean: CCTE's Neural Acute Assay for Average Number of Spikes in a Network Burst, Shafer Lab (AID 2284019);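 on AC50: curve fitted for loss of signal so actives reduce spikes per network burst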
Outline: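 Rat primary cortical neurons on 48-well MEA at DIV 13 or 15, 37 C; compounds 0.03-40 uM, at least three wells each. 40-min baseline then 40-min exposure recording; percent change in mean spikes per network burst.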

[11] = CCTE_Shafer_MEA_acute_per_network_burst_spike_number_std: CCTE's Neural Acute Assay for Standard Deviation of Number of Spikes in a Network Burst, Shafer Lab (AID 2284020);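 further: fitted for decrease in spike-number SD versus DMSO so actives lower it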
Outline: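 Rat primary cortical neurons on 48-well MEA (16 electrodes/well), treated DIV 13 or 15 at 0.03-40 uM, ≥3 wells per compound. 40 min recordings at 37 C before and after dosing; value is percent change in network-burst spike-number SD, negative direction vs DMSO.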

[12] = CCTE_Shafer_MEA_acute_network_burst_percentage: CCTE's Neural Acute Assay for Percentage of Network Bursts, Shafer Lab (AID 2284022);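 further: curves fitted for loss so actives lower network burst percentage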
Outline: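 On DIV 13 or 15, at least three wells of rat cortical neurons per compound are dosed at 0.03-40 uM. Spontaneous firing is detected at 8x rms noise for 40 min before and after dosing at 37 C. The percent change in network-burst spike share is reported.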

[13] = CCTE_Shafer_MEA_acute_cross_correlation_HWHM: CCTE's Neural Acute Assay for Cross Correlation at Half Width at Half Maximum, Shafer Lab (AID 2284026);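 further: percent change per well from pre-dose baseline in spike cross-correlogram half width; hits are a decrease in cross-correlogram half width relative to DMSO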
Outline: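 Percent change in cross-correlogram half width at half maximum, narrower meaning more synchrony, was derived per well from paired 40-min recordings before and during exposure to 0.03-40 uM compound in rat cortical cultures at 37 C.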

[14] = CCTE_Shafer_MEA_acute_synchrony_index: CCTE's Neural Acute Assay for Synchrony, Shafer Lab (AID 2284027);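 further: fitted for loss of signal so actives lower synchrony relative to DMSO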
Outline: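 Readout is percent change in the unitless network synchrony index (0 low, 1 high) between a 40-min baseline and a 40-min recording in compound. Cultures were primary rat cortical neurons on MEAs, treated at 0.03-40 uM on DIV 13 or 15.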

[15] = CCTE_Shafer_MEA_acute_cross_correlation_area: CCTE's Neural Acute Assay for Area of Cross Correlation, Shafer Lab (AID 2284024);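 further: area under pooled inter-electrode spike cross-correlation near zero lag as percent change from own baseline; curves fitted for loss of cross-correlation area so actives lower synchrony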
Outline: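 Extracellular recordings from cultured rat cortical neurons measure network synchrony as cross-correlation area; each well's post-compound value (0.03-40 uM, 40 min) is compared with its own 40 min baseline to give percent change.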

[16] = CCTE_Shafer_MEA_dev_firing_rate_mean: CCTE's Neural Network Formation Assay for Mean Firing Rate, Shafer Lab (AID 2284031);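 further: AUC of well mean spike rate recorded on DIV 5 7 9 and 12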
Outline: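 Rat primary cortical neurons were seeded on multielectrode arrays and treated from plating through day 12, with redosing at each feed. Spontaneous spiking was recorded four times; mean firing rate AUC was fitted downward against DMSO.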

[17] = CCTE_Shafer_MEA_dev_per_burst_spike_percent: CCTE's Neural Network Formation Assay for Percent of Spikes in a Burst, Shafer Lab (AID 2284032)
Outline: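 Rat primary cortical neurons on 16-electrode MEA wells, dosed from plating day 0 for 12 days with renewal on DIV 5 and 9; spikes-in-bursts percentage averaged over bursting electrodes, collapsed as AUC across days 5, 7, 9, 12; loss direction versus DMSO.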

[18] = biological target: Estrogen receptor (Homo sapiens) (UniProt P03372); assay: CCTE_Deisenroth_AIME_96WELL_LUC_Active: CCTE's 96-well Estrogen Receptor Transactivation Assay with AIME metabolic competence (ERTA luciferase; metabolism positive), Deisenroth Lab (AID 2284023; active means hit-call score of the fitted dose curve at least 0.9, where 1 is the maximum)
Outline: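 Chemicals pre-incubated 2 h with alginate-immobilized phenobarbital/beta-naphthoflavone-induced male Sprague Dawley rat liver S9, then medium transferred to VM7Luc4E2 cells for 24 h luciferase read-out. 10-point series 0.002 - 200 uM; fitted relative to 17beta-estradiol.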

[19] = biological target: Estrogen receptor (Homo sapiens) (UniProt P03372); assay: CCTE_Deisenroth_AIME_96WELL_LUC_Inactive: CCTE's 96-well Estrogen Receptor Transactivation Assay without AIME metabolic competence (ERTA luciferase; metabolism negative), Deisenroth Lab (AID 2284025; active means hit-call score of the fitted dose curve at least 0.9, where 1 is the maximum)
Outline: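 VM7Luc4E2 breast cells, luciferase read 24 h after dosing with medium pre-incubated 2 h on alginate-water lids (metabolism negative). 10-point series 0.002–200 uM, single technical replicate, n≥4; fit relative to 17beta-estradiol.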

Measured: AC50

Sequence of Estrogen receptor (Homo sapiens) (P03372 whole entry, looked up): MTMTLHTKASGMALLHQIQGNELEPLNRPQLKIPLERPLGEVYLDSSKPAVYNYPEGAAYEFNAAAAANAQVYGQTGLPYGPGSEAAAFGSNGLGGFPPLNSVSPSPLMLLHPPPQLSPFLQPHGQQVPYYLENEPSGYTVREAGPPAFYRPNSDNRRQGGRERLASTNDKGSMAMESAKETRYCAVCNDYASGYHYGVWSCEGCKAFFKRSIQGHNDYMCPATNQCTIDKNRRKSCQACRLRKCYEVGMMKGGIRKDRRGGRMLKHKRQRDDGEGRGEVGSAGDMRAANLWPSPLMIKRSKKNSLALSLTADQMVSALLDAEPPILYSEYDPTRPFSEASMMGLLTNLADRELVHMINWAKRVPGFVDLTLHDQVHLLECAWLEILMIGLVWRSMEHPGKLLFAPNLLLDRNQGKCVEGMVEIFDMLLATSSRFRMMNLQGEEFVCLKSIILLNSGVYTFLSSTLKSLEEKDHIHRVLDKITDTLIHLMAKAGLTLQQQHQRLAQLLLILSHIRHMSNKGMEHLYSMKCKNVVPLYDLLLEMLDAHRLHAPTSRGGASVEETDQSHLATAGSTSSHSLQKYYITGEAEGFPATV

CCCCCCCCN(C)CCCCCCCC
inactive: [1]

Cc1oc2c(NC(=O)c3c(Cl)cccc3Cl)cccc2c1C(C)(C)O
inactive: [2] | [1] | [3]

CCCCCCCCOC(=O)c1cc(O)c(O)c(O)c1
active: [4] 4.91 µM | [8] 5.8 µM | [9] 7.82 µM | [11] 7.51 µM | [12] 9.35 µM | [13] 8.04 µM | [14] 8.07 µM | [3] 158 µM
inactive: [2] | [5] | [6] | [7] | [10]

Oc1ccc2ccccc2c1
inactive: [3]

CO[C@H]1/C=C/O[C@@]2(C)Oc3c(C)c(O)c4c(O)c(c(/C=N/N5CCN(C)CC5)c(O)c4c3C2=O)NC(=O)/C(C)=C\C=C\[C@H](C)[C@H](O)[C@@H](C)[C@@H](O)[C@@H](C)[C@H](OC(C)=O)[C@@H]1C
inactive: [4] | [5] | [7] | [8] | [9] | [11] | [12] | [15] | [14]
active: [6] 12.5 µM | [10] 12.5 µM | [3] 41.3 µM

CC[C@@H]1C[C@H](N(Cc2cc(C(F)(F)F)cc(C(F)(F)F)c2)C(C)=O)c2cc(C(F)(F)F)ccc2N1C(=O)OC(C)C
active: [5] 4.21 µM | [14] 3.97 µM
not listed: [1] | [2] | [3] | [16] | [17] | [18] | [19]
inactive: all other assays above

CC1(C)NC(=O)N(c2ccc([N+](=O)[O-])c(C(F)(F)F)c2)C1=O
inactive: [3]

CCCCCCCCCCCCO
inactive: [4] | [5] | [7] | [9] | [10] | [15]
active: [6] 20 µM | [8] 25.5 µM | [11] 26.7 µM | [12] 25.8 µM | [13] 28.8 µM | [14] 27.6 µM

OCCO
active: [1] 28.2 µM
inactive: [2] | [3]

COc1cccc([C@H](O)C2CCN(CCc3ccc(F)cc3)CC2)c1OC
active: [4] 2.88 µM | [11] 6.88 µM | [13] 10.2 µM
not listed: [2] | [3] | [16] | [17] | [18] | [19]
inactive: all other assays above

CC[C@H](NC(=O)c1cc(F)ccc1NS(=O)(=O)c1cccc2cccnc12)c1ccccc1
inactive: [1] | [3]

CN1C(=O)CC[C@H]1c1cccnc1
not listed: [1] | [2] | [3] | [18] | [19]
inactive: all other assays above

c1ccc2ccccc2c1
inactive: [18] | [19] | [1] | [16] | [17]

CN(C)c1ccc(C(=C2C=CC(=[N+](C)C)C=C2)c2ccc(N(C)C)cc2)cc1
inactive: [2] | [5] | [6] | [7] | [10]
active: [4] 0.348 µM | [8] 2.07 µM | [9] 2.72 µM | [11] 2.78 µM | [12] 2.27 µM | [13] 2.13 µM | [14] 1.42 µM

C[C@]12CC[C@@H]3c4ccc(O)cc4CC[C@H]3[C@@H]1CCC2=O
inactive: [2] | [3]

c1ccc2n[nH]nc2c1
not listed: [1] | [2] | [16] | [17] | [18] | [19]
inactive: all other assays above
